This passage reports Potency results from PubChem BioAssay AID651789 (National Center for Advancing Translational Sciences (NCATS), 2012).

Records with an inconclusive call do not appear. A call without a number means that no potency is given here. Calls of active or inactive are those of the source. Calls follow the shape of the dose curve; as a rule, active = well fitted inhibition curve with a large enough effect; inconclusive = small, poorly fitted or top-dose-only effect; inactive = no such curve, though single readings can be large or run the other way.
Potency is read from the fitted curve at half-maximal effect.

A short description of the assay: Acumen qHTS Assay for Inhibitors of the mTORC1 Signaling Pathway in WT MEF Cells: Hit Validation. Also: nearly all actives have a fitted effect of over 60% in size. The following applies: Acumen imaging; series mostly up to 37.3 µM. An excerpt: The mammalian target of rapamycin (mTOR) is an intracellular serine/threonine kinase Aberrant regulation of mTOR signaling plays a causative role in a number of human diseases, including cancer, benign tumors such as lymphangioleiomyomatosis (LAM) and Tuberous Sclerosis Complex (TSC), and metabolic diseases such as diabetes and obesity. This project aims to identify inhibitors of ribosomal protein S6 (rpS6) phosphorylation. The phosphorylation of rpS6 is a key event downstream of mTOR activation. The assay uses a phospho-specific antibody of phospho-rpS6 to detect inhibitors of mTOR activation. Mutations in the Tsc1 and Tsc2 genes are the underlying genetic lesions responsible for TSC, causing constitutive activation of the mTORC1 pathway and leading to profound effects on cell metabolism. Aberrant metabolism in cancer has recently received significant attention as a target to develop therapeutic agents in the treatment of cancer.1 As Tsc2-/- cells have lost the ability to respond to energy and growth factor deprivation, these cells are unable to properly down regulate cellular biosynthetic processes in response to metabolic stress, and are thus extremely sensitive to glucose deprivation-induced death.2 A central goal of this project is to explore the unique cell survival and metabolic properties of cells with Tsc1 or Tsc2 by screening for compounds that selectively target the Tsc2-/- MEFs by screening both Tsc2-/- and WT MEF cell lines. We hope to better understand these aspects of TSC physiology in order to exploit them for therapeutic benefit.
NIH Molecular Libraries Probe Production Centers Network [MLPCN]
NIH Chemical Genomics Center [NCGC]
Assay Submitter (PI): Blenis, John; Harvard University
For quantitative high throughput analysis of mTORC1 signaling, we developed a cell-based assay for immuno-fluorescence based detection of rpS6 phosphorylation on the Acumen Explorer that will be used a platform for the primary small molecule screen. Mouse embryonic fibroblasts (MEFs) are cultured in 1536-well plates using DMEM + 10% FBS. Twenty-four hrs after plating, test compounds (solubilized in DMSO) are delivered and incubated with the cells for 24 hrs at 37 degree Celsius. Following the incubation, media with compound is aspirated and the cells are fixed in 4% paraformaldehyde (PFA) containing PBS + 0.2% TX-100. Next, PFA is aspirated, cells are washed two times with PBS plus 0.2% TX-100 and the cells are blocked for 1 hr at room temperature (blocking buffer: LiCOR Blocking Buffer plus 0.2% TX-100). This is followed by aspiration and staining with Alexa-488 conjugated-phospho-rpS6 Ser235/236 antibody for 2 hours at room temperature (Cell Signaling Technology # 4803, 1:50 dilution in blocking buffer). Cells are washed two times with PBS plus 0.2% TX-100, and stained with 10 uM propidium iodide (PI) for 20-25 minutes for cell number measurement (1:500 dilution of Hoescht staining is also added for IN Cell imaging). The plates are scanned on the Acumen Explorer laser scanning instrument (TTP Labtech) using the 488nm laser for simultaneous excitation of the Alexa-488 and PI. […] Fluorescence emission from the PI stain is selected using a 575-640 nm band pass filter. The normalized phospho-S6 staining is calculated as the ratio of the integrated Alexa 488 intensity divided by the integrated PI intensity for the single concentration rapamycin control (7.5 nM) and DMSO columns. […] Inhibition of the pathway is defined based on the normalized phospho-S6 intensity in rapamycin treated cells. Active cells are defined as those with a normalized phospho-S6 staining above this threshold, and each treatment is reported as the % positive cells in the well, where thresholds are defined by selecting wells with the highest and lowest signal and differentiating between the % non-active and % active populations. In addition to the pathway specific phospho-S6 endpoint, the number of PI stained cells from the Acumen is recorded as a measure of cell viability. […]
As to `Cc1ccc(C(=O)CC2(O)C(=O)N(Cc3ccccc3)c3ccc(Br)cc32)cc1` (stereo not given), the Potency result is “inactive”.

`CCCCN(C)CCNC(=O)c1cc2c(=O)n(C)c3ccccc3c2n1C`: the Potency entry is “inactive”.

In the case of `O=C(NCc1ccc(Cl)cc1)C(=O)NCC(c1cccs1)S(=O)(=O)c1ccc(Cl)cc1` (stereo not given), the Potency entry is “inactive”. The value for `Cc1ccc(-c2noc(CCC(=O)N(C)c3ccccc3F)n2)cc1` was “inactive”; that for `COc1cc(NC(=O)CSc2ccc(-c3ccccn3)nn2)cc(OC)c1` was “inactive”. As for `CCN(C(=O)C(NS(=O)(=O)c1ccc(Br)s1)c1ccccc1)c1ccc(C)c(C)c1` (stereo not given), the Potency entry is “inactive”.

In the case of `CCOc1ccc(NC(=O)CN2C(=O)C(c3ccc(Cl)cc3)=NC2(C)C)cc1`, the Potency result is “inactive”.

With `CCCC(=O)OC1=CN(Cc2ccccc2)S(=O)(=O)c2ccccc21`, the Potency is 3.69 µM (active). On to `CN1CCN(C2(CNC(=O)c3ccc(C(C)(C)C)cc3)CCCCC2)CC1`, for which the Potency result was “inactive”. As to `Cc1cccc(Cn2cc(C(=O)Nc3ccc(F)c(C(F)(F)F)c3)ccc2=O)c1`, the Potency result was “inactive”.

Consider `CCc1ccc(NC(=O)Cn2nc(C(F)(F)F)c3c2CCCC3)cc1`, for which the Potency entry is “inactive”. As for `COc1ccc2cc(CNc3ccccc3)c(=O)n(CC(=O)Nc3ccc(C)cc3C)c2c1`, the Potency entry is “inactive”. Take `CN(C)c1ccc(NC(=O)Cn2cc(S(=O)(=O)Cc3ccccc3Cl)c3ccccc32)cc1`: the Potency is 13.1 µM (active). On to `CCOc1ccccc1NC(=O)CSc1cc(=O)n(CC)c2ccccc12`, for which the Potency entry is “inactive”. For the compound `O=C(NCC(c1cccs1)S(=O)(=O)c1cccs1)c1ccccc1` (stereo not given), the Potency entry is “inactive”. Consider `Cc1ccc(C(C)C)c(OCC(=O)Nc2cc(-c3nc4ccccc4[nH]3)ccc2C)c1`, for which the Potency result is “inactive”.

Take `CCOC(=O)c1c(NC(=O)c2nc(S(C)(=O)=O)ncc2Cl)sc(C(C)=O)c1C`: the Potency was 2.07 µM (active). Take `CCN1CCOC(=O)C1CC(=O)Nc1cc(C)ccc1OC` (stereo not given): the Potency was 16.5 µM (active). Regarding `COc1ccc(NC(=O)CSc2nc3ccccc3n2Cc2cccc(OC)c2)cc1`, the Potency result was “inactive”. Turning to `CCCCS(=O)(=O)c1oc(-c2cccs2)nc1S(=O)(=O)c1ccccc1`, the Potency is 1.31 µM (active). The value for `CCOc1ccc(CCNCc2c(C(=O)O)n(Cc3ccc(C)cc3)c3cc(OC)ccc23)cc1` was “inactive”; that for `Cn1nc(-c2ccc(OCC(=O)Nc3ccc(Cl)cc3)cc2)c2ccccc2c1=O` was “inactive”.

In the case of `Cc1cccc(Nc2ncc(NC(=O)c3cccc(F)c3)c(Nc3cccc(C)c3)n2)c1`, the Potency is 5.85 µM (active).

Take `CCCS(=O)(=O)c1ncc(Cl)c(C(=O)N2CCN(c3ccc(OC)cc3)CC2)n1`: the Potency is 2.93 µM (active). In the case of `O=C(Nc1ccccc1)N(Cc1cccc(Cl)c1)c1ccccn1`, the Potency entry is “inactive”.

In the case of `CC/C(=C(\c1ccccc1)c1ccc(OCCN(C)C)cc1)c1ccccc1`, the Potency entry is “inactive”.

With `CCN(CC)CCn1c(=N)n(CCOc2ccccc2Cl)c2ccccc21`, the Potency is 9.27 µM (active). Turning to `Cc1nn(CC(=O)N2CCN(c3ccccc3F)CC2)c(=O)c2cccn12`, the Potency entry is “inactive”. As for `Cc1c(C(=O)OCc2ccccc2)[nH]c2c1C(=O)CC(c1ccc(Cl)cc1)C2` (stereo not given), the Potency is 13.1 µM (active).

For `CCOc1ccc(S(=O)(=O)Nc2ccc(OC)c(Cl)c2)c2cccnc12`, the Potency entry is “inactive”. On to `COc1ccc(OCC(=O)Nc2ccc3nn(-c4ccc(OC)cc4)nc3c2)cc1`, for which the Potency result was “inactive”. Regarding `CN(C)CCN(Cc1ccco1)C(=O)c1cc2c(s1)-c1ccccc1OC2`, the Potency result was “inactive”. As for `CCCC1=Nc2cc(C(=O)NCc3ccccc3)ccc2Sc2ccccc21`, the Potency is 2.61 µM (active). To `CCOc1ccc(NC(=O)c2sc3nc4c(cc3c2N)CCCCCC4)cc1` belongs “inactive”; to `COc1ccc(CCN(C)CCCC(C#N)(c2ccc(OC)c(OC)c2)C(C)C)cc1OC` (stereo not given), “inactive”; to `COc1cc(C(=O)N(CCCN(C)C)c2nc3c(OC)cccc3s2)cc(OC)c1OC`, “inactive”. On to `CCOc1ccccc1NC(=O)Cn1c(=O)n(CCC(=O)NCc2ccc3c(c2)OCO3)c(=O)c2ccccc21`, for which the Potency entry is “inactive”. The value for `CCC1CN(C(=O)NCc2ccc(F)cc2)c2cc(C)ccc2O1` (stereo not given) was “inactive”; that for `COc1ccccc1C(=O)Nc1ccc2nc(N3CCC(C)CC3)cc(C)c2c1` was “inactive”. For the compound `CCN1CCOC(=O)C1CC(=O)Nc1ccc(Br)cc1` (stereo not given), the Potency entry is “inactive”.
